Assay outcomes from PubChem BioAssay.
BoNT F protease: BoNT/F light chain protease inhibitors, primary screen, biochemical, flow cytometry, MLPCN library; Multiplex microsphere protease cleavage assay; inhibition, % at 10 µM; 360,000 compounds, 0.22% hits; Botulinum neurotoxin type F light chain protease (Clostridium botulinum); in the data active = inhibition above about 35%, passing the limit was not always enough; inconclusive = no clear call, values can overlap the other calls
BoNT A protease: BoNT/A light chain protease inhibitors, primary screen, biochemical, flow cytometry, MLPCN library. Botulinum neurotoxin type A light chain protease (Clostridium botulinum A str. ATCC 3502). multiplex microsphere protease substrate cleavage. inhibition, % at 10 µM. 360,000 compounds, 0.17% hits. AID 588499, 2011
Autofluor counter: compound fluorescence in toxin protease inhibitor counterscreen; compound autofluorescence counterscreen, microsphere flow cytometry; hits give high values; fluorescence intensity (no concentration beside the values); 360,000 compounds, 3.1% hits; in the data active = fluorescence intensity above about 16000; inconclusive = no clear call, values can overlap the other calls
Anthrax LF prot: Bacillus anthracis LF protease inhibitors, primary screen, biochemical, multiplex microsphere, MLPCN library; multiplex microsphere protease cleavage assay; AID 588501, 2011; inhibition, % at 10 µM; Lethal factor (Bacillus anthracis), P15917; 360,000 compounds, 0.12% hits
MazEF act: activators of E. coli MazEF toxin-antitoxin RNase, primary screen, biochemical, fluorescence, uHTS; Endoribonuclease toxin MazF (Escherichia coli (strain K12)), P0AE70; FAM/BHQ RNA-DNA oligo cleavage fluorescence, 5 h; activation, % at 20 µM; 350,000 compounds, 0.32% hits; AID 504720, 2011; in the data active = activation above about 50%
Target sequence (P0AE70 whole entry, looked up): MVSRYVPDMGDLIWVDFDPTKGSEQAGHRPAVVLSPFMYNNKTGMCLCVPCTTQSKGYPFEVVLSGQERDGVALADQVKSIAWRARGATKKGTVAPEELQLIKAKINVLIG
DUSP3 inh: VHR1 phosphatase inhibitors, primary screen, biochemical, absorbance, uHTS. recombinant VHR phosphatase, pNPP absorbance. inhibition, % at 13.3 µM. AID 1654, 2009. Dual specificity protein phosphatase 3 (Homo sapiens), P51452. 290,000 compounds, 0.52% hits; in the data active = inhibition above about 50%
Target sequence (P51452 whole entry, looked up): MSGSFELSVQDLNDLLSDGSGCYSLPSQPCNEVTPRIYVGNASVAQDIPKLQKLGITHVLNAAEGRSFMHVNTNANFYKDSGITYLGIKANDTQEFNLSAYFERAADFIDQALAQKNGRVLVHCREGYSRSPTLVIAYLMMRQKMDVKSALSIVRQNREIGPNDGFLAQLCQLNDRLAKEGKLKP
Numbers stand for hits; . = inactive; ? = inconclusive; / = not tested or not shown. Shown are actives, neighbours in structure and some others; about 4.1% of the full set was active somewhere. Rule as the data show it, unless noted: active = inhibition above about 30%; inconclusive = no clear call, values can overlap the other calls; inactive = below that.

SMILES | BoNT F protease | BoNT A protease | Autofluor counter | Anthrax LF prot | MazEF act | DUSP3 inh
O=C(OCc1ccccc1F)c1ccc2c(c1)-c1ccccc1C2=O | . | . | 19102 | . | . | .
CCc1ccccc1NC(=O)C(Cc1cccc(OC)c1OC)c1nn[nH]n1 (stereo not drawn) | . | . | . | . | . | .
O=C(Cn1nc(-c2ccccc2)ccc1=O)Nc1ccc(-n2cnnn2)cc1 | . | . | . | . | . | .
CC(C)NC(=O)Nc1cccc2c1O[C@H](CN(C)S(C)(=O)=O)[C@@H](C)CN([C@H](C)CO)C2=O | . | . | . | . | . | /
O=[n+]1c2c(n([O-])c3ccccc31)CCCC2 | . | . | 16483 | . | . | .
CC(C)(C)S(=O)N1Cc2cc(CO)cc(CCO)c2[C@@H]1CCO (stereo partly drawn) | . | . | . | . | . | /
CCCCc1nnc(NC(=O)CCN2C(=O)C3CC=CCC3C2=O)s1 (stereo not drawn) | . | . | . | . | . | /
CCC(C)c1ccc(O)c(NC(=S)NC(=O)c2cccs2)c1 (stereo not drawn) | . | . | . | . | . | /
Cc1ccc(C(=O)n2cnnc2N)cc1C | . | . | . | . | . | .
Cc1ccc(N(CC(=O)N2CCn3c2nc2ccccc23)S(=O)(=O)c2c(C)n[nH]c2C)cc1 | . | . | 17135 | . | . | .
COc1ccc2c(c1)C1NC(=S)NC(C)(O2)C1C(=O)Nc1ccc(C)cc1C (stereo not drawn) | 40 | . | . | . | . | .
Cc1ccccc1C(=O)c1c[nH]c(C(=O)NCc2ccco2)c1 | . | . | . | . | . | .
Cc1ccc(NC2CCCN(C(=O)CN3C(=O)CSC3=O)C2)cc1C (stereo not drawn) | . | . | . | . | . | 53
O=C(Nc1ccccc1Cl)N1CCN(c2ccc3nnc(-c4ccc(F)cc4)n3n2)CC1 | . | ? | 20523 | . | . | .
Cc1cc(-n2nc(C)cc2C)n2nc(C)c(-c3ccc(Cl)cc3)c2n1 | . | . | 17908 | . | . | .
Cc1ccc(/C=C/C(=O)Nc2cc(=O)n(C)c(=O)n2C)o1 | . | . | . | . | . | .
CC1CN(S(=O)(=O)c2cccc(-c3csc(-c4ccccc4)n3)c2)CC(C)O1 (stereo not drawn) | . | . | . | . | 70 | .
NC(=O)c1cc2ccccc2oc1=NCc1ccccc1 | . | . | . | . | . | .
O=C1c2ccccc2C(=O)N1CCCn1c2ccc(Cl)cc2c2nc3ccccc3nc21 | . | . | . | . | . | /
COc1ccc(CN(Cc2ccccn2)C(=O)CN2C(=O)COc3ccccc32)cc1 | . | . | . | . | . | .
COc1ccc(S(=O)(=O)Nc2ccc(S(=O)(=O)Nc3nccs3)cc2)cc1 | . | . | . | . | . | .
CC(C)(C)c1ccc(S(=O)(=O)N2CCNC(=O)C2)cc1 | . | . | . | . | . | /
O=C(Nc1ccc(Cl)cc1Cl)NC1CCN(S(=O)(=O)c2ccc(F)cc2)CC1 | . | . | . | . | 101 | .
CCCCc1ccc(S(=O)(=O)NC(=O)C2(C)CCN2C(=O)Cc2ccccc2)cc1 (stereo not drawn) | . | . | . | . | / | /
N#CCCn1nc2c(c1N)CCC2 | . | . | . | . | . | /
SMILES | BoNT F protease | BoNT A protease | Autofluor counter | Anthrax LF prot | MazEF act | DUSP3 inh
O=C(Nc1ccc2c(c1)OCO2)N1CCN(c2ncccn2)CC1 | . | . | 22918 | . | . | .
O=C(CNS(=O)(=O)c1ccccc1)Nc1ccccc1Br | . | . | . | . | . | .
COc1ccc(OC)c(S(=O)(=O)NC(=O)C2(C)CCN2C(=O)Cc2ccccc2)c1 (stereo not drawn) | . | . | . | . | / | /
Cn1c(=O)c2c(nc(N3CCCCC3)n2CCSc2nc3ccccc3s2)n(C)c1=O | . | . | 16274 | . | . | .
O=C(Cc1ccc(Cl)cc1)NNC1CC(=O)N(c2ccc3ccccc3c2)C1=O (stereo not drawn) | . | . | . | . | . | .
CC1=NN(c2ccc(C)c(C)c2)C(=O)C1C(c1cccc(O)c1)C1C(=O)N(c2ccc(C)c(C)c2)N=C1C (stereo not drawn) | . | . | . | . | . | 54
Cc1ccc(NC(=S)NCCN2CCOCC2)cc1C | . | . | 20237 | . | . | .
O=C1NC[C@@H](CCCCN2CCN(CCc3ccc(O)cc3)C(=O)C2=O)N(CCC2CCCCC2)C1=O | . | . | . | . | / | /
Nc1nncn1C(=O)c1c(Cl)cccc1Cl | . | . | 17890 | . | . | .
COc1nc2ccccc2c(=O)n1-c1ccc(Cl)cc1 | . | . | . | . | . | .
Cn1c(CC(=O)NNC(=O)c2ccc(Cl)nc2)nc2ccccc21 | . | . | . | . | . | /
O=C(c1ccccc1)c1ncc(C(F)(F)F)cc1Cl | . | . | 20699 | . | . | .
CC(C)NC(=O)NC(=O)CSc1ncc(C(F)(F)F)cc1Cl | . | . | 22963 | . | . | .
CCN1C(=O)CSc2ccc(C(=O)NC3CCCCC3)cc21 | . | . | 20222 | . | . | .
Cc1cc(NC(=O)CSc2nc(C3CC3)nc3sc4c(c23)CCC(C)C4)no1 (stereo not drawn) | / | / | / | / | . | /
COc1ccc(-n2c3c(c(=O)[nH]c2=O)C(C(F)(F)F)(C(F)(F)F)N=C(CC(C)C)N3)cc1 | . | . | 19298 | . | . | .
CCc1cc(C(=O)NNC(=S)NCc2ccccc2)cs1 | . | . | . | . | . | .
Cc1cc(C)nc(NS(=O)(=O)c2ccc(N)cc2)n1 | . | . | . | . | . | .
CCCCN(C)C1=CC2=CC(=C(C#N)C#N)CCC2CC1 (stereo not drawn) | 108.7 | . | 49793 | 38.5 | / | .
Cc1ccc(C)c(NC(=S)NNC(=O)c2csc3c2CCCC3)c1 | . | . | 16276 | . | . | .
Cc1cc2ncn(/N=C/c3ccc(-c4ccccc4)o3)c2cc1C | . | . | 21563 | . | . | .
CC(C)CNC(=O)C(=O)NCC1OCCN1S(=O)(=O)c1cccs1 (stereo not drawn) | . | . | . | . | . | .
O=C(Nc1ccc2c(c1)OCO2)N1CCN(C/C=C/c2ccccc2)CC1 | . | . | 17067 | . | . | .
COc1ccc(-c2ccc(/C=C3/C(=N)N4C=CSC4=NC3=O)o2)c([N+](=O)[O-])c1 | . | . | . | . | 445 | .
CCOc1ccc(NC(=O)C2CCN(C(=O)NC3CCCCC3)CC2)cc1 | . | . | . | . | . | .
O=C(CSc1n[nH]c(-c2ccncc2)n1)NCCc1ccccc1 | . | . | . | . | . | .
